High-throughput results from PubChem BioAssay.
In the library only some 3.7% were active in any assay of this set; here they are far more common.
Wnt act = activates Wnt/beta-catenin signaling in a reporter cell assay. activator, plate reader. activation, % at 9.35 µM. actives 1.2% (n = 300,000); in the data active = activation above about 30%, passing the limit was not always enough; inconclusive = no clear call, values can overlap the other calls;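 note: 0% = neutral control wells and 100% = positive control wells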
MLL AF4-AF9 inh = MLL-AF4/AF9 protein interaction inhibition; P42568; AlphaScreen, biotin-AF4 peptide binding to FLAG-AF9; inhibition, % at 10 µM; actives 0.47% (n = 350,000); AID 651704;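 active = every replicate reaching a set inhibition limit, whatever the replicate mean, cut at about 25% in these data; inconclusive = mean inhibition reaches that limit but some replicates miss it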;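 note: 0% = plate neutral control median and 100% = total signal loss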
Target sequence (P42568 whole entry, looked up): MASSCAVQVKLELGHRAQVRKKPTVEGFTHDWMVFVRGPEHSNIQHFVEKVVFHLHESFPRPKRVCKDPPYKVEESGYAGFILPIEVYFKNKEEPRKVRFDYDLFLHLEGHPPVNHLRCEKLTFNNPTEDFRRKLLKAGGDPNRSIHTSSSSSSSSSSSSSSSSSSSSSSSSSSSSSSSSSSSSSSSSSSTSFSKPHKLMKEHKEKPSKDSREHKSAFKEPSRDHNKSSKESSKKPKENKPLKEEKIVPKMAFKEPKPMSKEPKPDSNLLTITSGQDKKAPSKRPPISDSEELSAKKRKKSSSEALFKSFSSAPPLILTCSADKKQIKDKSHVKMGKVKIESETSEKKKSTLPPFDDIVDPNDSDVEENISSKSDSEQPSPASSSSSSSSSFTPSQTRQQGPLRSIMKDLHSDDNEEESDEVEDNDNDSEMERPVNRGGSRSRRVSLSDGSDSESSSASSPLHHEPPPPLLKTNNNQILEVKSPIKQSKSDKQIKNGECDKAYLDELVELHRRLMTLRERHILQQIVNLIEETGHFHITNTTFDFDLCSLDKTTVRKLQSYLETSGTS
rRNA inh HTS = inhibitors of bacterial rRNA selective over humanized ribosomes. E. coli WT GFP vs humanized-ribosome RFP mutants, fluorescence, 24 h; hits give low values; DMSO median 0, no signal -100. GFP signal change (wild-type ribosome), % (concentration not given with the values). actives 1.6% (n = 350,000). AID 720706;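 active = significant combined selectivity score with lowered wild-type GFP, culture density cut under 30%, mutant RFP and density less affected; inactive = any of these conditions unmet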
MITF TRPM1 HTS = increases MITF-driven TRPM1 promoter luciferase signal | activation, % at 12.5 µM | actives 0.75% (n = 300,000) | AID 588334 | SK-MEL-5 TRPM1-promoter luciferase, 24 h; % of positive control, neutral wells = 0;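 active = mean activation of at least 80% with every replicate also reaching 80%; inconclusive = mean reaches 80% but some replicate falls short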;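 note: 0% = neutral control wells and 100% = parthenolide positive control wells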
esBAF inh = inhibitors of esBAF chromatin remodeling in mouse ES cells. Bmi1-luciferase knock-in reporter, 24 h; 100% = twice the neutral-well signal. reporter increase, % at 12.5 µM. actives 2% (n = 350,000); in the data active = activation above about 40%; inconclusive = no clear call, values can overlap the other calls;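 note: 0% = median of the plate's neutral control wells and 100% = double that signal; a rise in the Bmi1 reporter signal indicates esBAF inhibition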
An asterisk follows results filed as active; ? = inconclusive; nt = no result given; ! = a repeat was not active.

SMILES	Wnt act	MLL AF4-AF9 inh	rRNA inh HTS	MITF TRPM1 HTS	esBAF inh
COc1ccc(S(=O)(=O)N(C)C[C@@H]2OCc3ccccc3-c3c(n(C)c4ccccc34)C(=O)N([C@H](C)CO)C[C@@H]2C)cc1	nt	5	-3	nt	2
CS(=O)(=O)Nc1cccc(C2=NN(C(=O)c3cccc([N+](=O)[O-])c3)C(c3cccs3)C2)c1 (configuration not stated)	1	2	-7	-4	2
CCC(=O)Nc1sc2c(c1C(N)=O)CCN(Cc1ccccc1)C2	39*	-6	2	nt	31
CCCOC(c1ccccc1)(c1ccccc1)C(Oc1nc(C)cc(C)n1)C(=O)O (configuration not stated)	0	-7	-19*	nt	-1
O=C(N/N=C/c1ccc(OC(=O)c2ccccc2)cc1)c1ccc(CN2CCOCC2)cc1	-2	nt	nt	nt	0
O=C(NC(=S)Nc1ccc(CN2CCOCC2)cc1)c1cc2ccccc2o1	13	0	0	30	nt
COc1ccc(Nc2ccc([N+](=O)[O-])cn2)cc1	1	-3	0	nt	38
CC/C(=C(\c1ccccc1)c1ccc(OCCN(C)C)cc1)c1ccccc1	-1	30*!	nt	-18	-3
O=C(c1ccc2c(c1)OCO2)N(CC1CCCO1)C1(C(=O)NC2CCCCC2)CCCCC1 (configuration not stated)	-2	nt	nt	nt	-10
c1ccc(C2OCC3(CO2)COC(c2ccccc2)OC3)cc1 (configuration not stated)	-3	nt	nt	nt	-3
COc1ccc(Nc2nc(N)nc(CSc3nccn3C)n2)cc1	56*	-1	-5	6	nt
O=C(Cc1ccncc1)Nc1ccc2c(c1)[C@@H]1C[C@H](CC(=O)N3CCc4ccccc4C3)O[C@@H](CO)[C@@H]1O2	nt	10	1	nt	4
CCOC(=O)c1ccc(NC(=O)CC2C(=O)N(c3ccc(F)cc3)C(=O)N2CCC(C)C)cc1 (configuration not stated)	nt	nt	nt	8	6
O=C(Nc1ccccc1C(=O)O)c1cc(S(=O)(=O)N2CCCCCC2)ccc1Cl	2	-2	-44*	-22	-1
CSc1ccccc1NC(=O)CN(C)C(=O)c1c(C)nn(Cc2ccccc2)c1C	0	4	-1	10	0
CC(=O)N[C@H]1CC[C@H](CCNC(=O)C2CCCCC2)O[C@@H]1CO	nt	-3	0	nt	nt
CCOC(=O)CCCCC(=O)c1[nH]c(=O)[nH]c1CN1CCOCC1	-2	85*	12	9	7
COc1ccccc1N1CCN(c2ccc(Cl)nn2)CC1	0	0	9	14	nt
O=C(COc1ccc(C(=O)c2ccccc2)cc1)Nc1ncccc1O	3	-7	0	5	nt
Cc1ccccc1OCC(O)Cn1c(NCc2ccco2)nc2c1c(=O)n(C)c(=O)n2C (configuration not stated)	-1	5	-26*	11	23
COc1ccc(CC(=O)OC(C)C(=O)c2ccc(C)cc2)cc1 (configuration not stated)	4	0	-30*	-16	0
C=CC[C@@H](CC(=O)N[C@@H](CO)Cc1ccccc1)C(=O)N[C@@H](COC(=O)[C@@H](CC=C)Cc1ccc(F)cc1)Cc1c[nH]c2ccccc12	-2	0	20	-15	8
CC(C)CC1C(C#N)=C(N)Oc2n[nH]c(-c3cccs3)c21 (configuration not stated)	37*	nt	nt	nt	21
O=C(CSCc1ccc(Cl)cc1)N/N=C/c1ccco1	-1	2	-6	21	nt
COc1ccccc1-c1cc(C(=O)N2CCOCC2)no1	29	0	4	105*	?
SMILES	Wnt act	MLL AF4-AF9 inh	rRNA inh HTS	MITF TRPM1 HTS	esBAF inh
COCCC1CCCCN1C(=O)c1cc(COc2cccc(C(C)=O)c2)on1 (configuration not stated)	14	-2	-2	27	65*
Cc1cc(O)c(-c2cc(C(=O)Nc3cccnc3)[nH]n2)cc1C	40*	-4	2	138*	56
C/C=C/c1ccc([C@H]2[C@@H](CO)N(C(=O)c3ccccn3)C23CN(CCC(F)(F)F)C3)cc1	nt	7	-2	nt	nt
C/C(=N\NC(=O)c1ccccn1)c1ccc(Cl)cc1	47*	0	nt	nt	nt
CC1CC(CC(=O)Nc2nc(-c3ccccc3)cs2)C(=O)O1 (configuration not stated)	3	-3	-24*	29	11
Cc1[nH]c2ccccc2c1/C=C/c1nc2ccccc2c(=O)n1CCO	5	6	22	19	37*
COc1ccc(S(=O)(=O)N[C@@H]2C=C[C@@H](CC(=O)NCc3ccccc3F)O[C@@H]2CO)cc1	nt	-8	-2	nt	0
COCCCNC(=O)c1csc([C@@H]2C[C@H](O)[C@@H](CO)O2)n1	-1	-2	6	nt	4
COc1ccc(C(=O)Nc2ccc(NC(C)=O)cc2)cc1S(=O)(=O)N1CCCC1	0	1	-33*	6	-3
